Compound activity from PubChem.
This is a sample that favours compounds with a hit; in the whole collection about 21% have one here.
Pf growth 48h – P. falciparum growth inhibition at 48 hours (one generation). P. falciparum luciferase growth in erythrocytes, 48 h. Potency, µM (titrated, usually from 28.7 µM), hits mostly inhibitors. 310,000 tested, 5.9% active. AID 504832
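Luciferase-expressing parasites in RBCs, 2% Hct / 0.1% parasitemia final; RPMI 1640 + 0.5% Albumax; 37 C, 5% CO2, one generation; luminescence read-out, lower signal = inhibition.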
Pf growth 96h – P. falciparum growth inhibition at 96 hour, primary screen for plastid delayed-death inhibitors; P. falciparum luciferase reporter growth, 96 h; Potency, µM (highest dose often 28.7 µM), usual class: inhibitors; 320,000 tested, 6.9% active
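Cell-based qHTS: luciferase-tagged P. falciparum in erythrocytes (2% hematocrit, 0.05% parasitemia final) incubated with compounds for 96 hours, 37 C, 5% CO2; luciferase detection reagent then added and luminescence measured.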
Shiga toxin inh – Shiga toxin inhibition. AID 2315. inhibition, % at 38.7 µM. Vero cells, Shiga toxin protein synthesis inhibition reporter. 290,000 tested, 9.2% active; in the data active means inhibition mostly above about 28%, no sharp cut-off; inactive means mostly below about 43%
Cycloheximide cs – counter-screen for Shiga toxin inhibitors: cycloheximide protein synthesis inhibition; max response, %; 300,000 tested, 12% active; cell reporter, cycloheximide protein synthesis inhibition counterscreen; in the data active means max response mostly above about 13%, no sharp cut-off; inactive means mostly below about 14%; further: read at 38.3 µM for the half of the compounds with a filed dose
Large screens that a line does not name were inactive. Unless noted, the call rests on the fitted dose curve; in most records, active means well fitted inhibition curve with a large enough effect; inconclusive means small, poorly fitted or top-dose-only effect, or another doubt; inactive means no such curve, though single readings can be large or run the other way.

Cc1nnc(Cl)c2nn(-c3ccccc3)c(C)c12	Pf growth 48h 0.33µM, Pf growth 96h 0.59µM
CC(C)C(=O)Nc1ccccc1C(=O)OCC(=O)c1ccc2c(c1)OCCO2	Shiga toxin inh 64, Cycloheximide cs 38
Clc1cccc(Nc2nc(N3CCOCC3)nc(N3CCOCC3)n2)c1	Pf growth 48h inconclusive, Pf growth 96h inconclusive
O=C(Cc1ccc2c(c1)CCCC2)Nc1ccccc1Br	Pf growth 48h 3.7µM, Pf growth 96h 2.6µM
COc1ccccc1CC(=O)Nc1ccc(-c2noc(COc3ccc(Br)cc3)n2)cc1	none (no result: Pf growth 48h)
Cc1onc(C(=O)Nc2sc3c(c2C(N)=O)CCCC3)c1[N+](=O)[O-]	Cycloheximide cs 20
Cc1ccc(-c2nc(-c3ccncc3)no2)cc1Cl	Shiga toxin inh 61.1, Cycloheximide cs 27.8
COc1ccccc1NC(=O)c1ccc(N)cc1	Shiga toxin inh 59.6, Cycloheximide cs 15.6 (no result: Pf growth 48h)
CCn1c(SCC(=O)N2CCCCC2C)nc2ccsc2c1=O (stereo not given)	none
Cc1cccc(Nc2nc3c(s2)CCCC3)c1	Pf growth 96h inconclusive, Shiga toxin inh 122.2, Cycloheximide cs 68.2
O=c1c(O)c(-c2ccc(O[C@@H]3O[C@H](CO)[C@@H](O)[C@H](O)[C@H]3O)c(O)c2)oc2cc(O)cc(O)c12	none (no result: Pf growth 48h, Pf growth 96h)
O=C(NCCCn1ccnc1)c1cc(-c2cccc(O)c2)on1	Shiga toxin inh 74, Cycloheximide cs 31
CCOC(=O)C1CCCN(C(=O)CSc2ccc(Br)cc2)C1 (stereo not given)	Shiga toxin inh 65, Cycloheximide cs 42
C[C@@H]1C=CC(=O)O[C@@H]1c1ccc(C(F)(F)F)cc1	Pf growth 48h inconclusive, Pf growth 96h 2.33µM
CCn1c(CNC(=O)COc2ccc(C(C)C)cc2)nnc1SCC(=O)NC1CCCCC1C (stereo not given)	Pf growth 48h 12µM, Pf growth 96h 10µM
CCCNC(=O)c1cn(CC)c2cc(N3CCN(C)CC3)c(F)cc2c1=O	Pf growth 96h inconclusive (no result: Pf growth 48h)
Cc1noc(C)c1COc1cccc(C(=O)Nc2ccc(OCc3ccccc3)cc2)c1	Cycloheximide cs 12
Cc1nc2ccc(NC(=O)c3ccc(S(=O)(=O)N(C)c4ccccc4)cc3)cc2s1	Pf growth 48h inconclusive, Pf growth 96h inconclusive
C=CCn1cnc2c(NCc3ccccc3)ncnc21	Shiga toxin inh 90.5, Cycloheximide cs 49.8 (no result: Pf growth 96h)
CCOC(=O)c1ccc(NC(=S)N2CCN(CCN=CC3=C(O)CC(C)(C)CC3=O)CC2)cc1	none
CC1(C(=O)OCC(=O)Nc2ccc3ccccc3c2)CC1(Cl)Cl (stereo not given)	Shiga toxin inh 64.1, Cycloheximide cs 36.8
COC(=O)CCCNC(=O)c1ccc(OC2CCN(CCc3ccccc3)CC2)cc1	none
CCOC(=O)C(=O)CC(=O)c1ccc2c(c1)OCCO2	Pf growth 96h inconclusive, Cycloheximide cs 30
CC1(C(=O)NCC2CC2)C=CC2(CCCCC2)N1C(=O)c1ccccc1 (stereo not given)	Pf growth 96h inconclusive, Shiga toxin inh 49, Cycloheximide cs 66
Cc1ccc(C2(c3ccccc3)NC(=O)N(CC(=O)N3CC(=O)Nc4ccccc43)C2=O)cc1C (stereo not given)	Pf growth 48h 2.3µM, Pf growth 96h 3.7µM (no result: Shiga toxin inh, Cycloheximide cs)
CC1(C)CC2CC(C)(CN2C(=O)c2cc(-c3ccccc3)on2)C1 (stereo not given)	Pf growth 48h inconclusive
COc1ccccc1NC(=O)Nc1ccc(Cc2ccncc2)cc1	Shiga toxin inh 50
CCOc1ccc(C(=O)NC(=S)Nc2ccccc2N2CCOCC2)cc1Br	Pf growth 48h inconclusive
COc1ccc(-c2csc(N)n2)cc1F	Shiga toxin inh 64, Cycloheximide cs 39
COc1ccc(-c2cnc3c(-c4ccc(F)cc4)cnn3c2N)cc1	Shiga toxin inh 121.2, Cycloheximide cs 51.0
Cc1c(C)c2c(OCC(=O)N3CCC(O)CC3)cc3c(c2oc1=O)CCC(C)(C)O3	Pf growth 48h 13.1µM, Pf growth 96h 7.38µM
CCC12CN3CCN(CC(C3)/C1=N/NC(N)=O)C2	none
CCN1C(=O)[C@@H]2Cc3c([nH]c4ccccc34)C(c3cc(OC)c(OC)c(OC)c3)N2C1=S (stereo not given in full)	Pf growth 48h inconclusive, Pf growth 96h inconclusive
OC(COC(c1ccc(Cl)cc1)c1ccc(Cl)cc1)CN1CCc2ccccc2C1 (stereo not given)	Pf growth 48h inconclusive, Pf growth 96h 2.6µM
CCOC(=O)CSC1=N/C(=C\c2ccc(OC)c(OC)c2)C(=O)N1C	none
O=C1CC(c2ccc(F)cc2)Sc2nc(-c3ccccc3)c(-c3ccccc3)n21 (stereo not given)	none
O=C(O)c1cn(-c2ccc(F)c(F)c2)c2c(F)c(F)c(F)c(F)c2c1=O	none
S=C(c1cn(Cc2ccc(Br)cc2)c2ccccc12)N1CCOCC1	none
O=C(NCc1ccc2c(c1)OCO2)c1ccc2c(c1)N(Cc1cccc(Cl)c1)C(=O)c1ccccc1S2	none (no result: Pf growth 48h, Pf growth 96h)
CCC(=O)N(C)CCc1cc2c(c(OC)c1/C=N/Nc1ccc(C(=O)O)cc1)OCO2	Cycloheximide cs 35.2
COc1cc2c(cc1OC)CN(CC(=O)Nc1ccc(C)c(S(=O)(=O)N3CCOCC3)c1)CC2	Pf growth 48h inconclusive, Pf growth 96h 12µM
Cc1c(Cl)cn2c(=O)cc(CN(C)Cc3nc4ccccc4c(=O)[nH]3)nc2c1Cl	none
COc1ccc(NC(C)=O)cc1S(=O)(=O)NCCc1ccccn1	none (no result: Shiga toxin inh, Cycloheximide cs)
Cc1nc(C(=O)NCCO)cc2c1[nH]c1ccccc12	none
CC1=C(C(=O)OCC(C)C)C(c2cccc(F)c2)N2C(=O)C(C)SC2=N1 (stereo not given)	Pf growth 48h 10µM, Pf growth 96h 12µM
COc1ccc(-c2nc(-c3ccc(Br)cc3)no2)c(OC)c1	Pf growth 96h inconclusive, Shiga toxin inh 197, Cycloheximide cs 39
COC(=O)C(C)Sc1nc2ccsc2c(=O)n1Cc1ccccc1 (stereo not given)	none
CCCC(=O)N1CCN(c2nc3ccc(Cl)cc3s2)CC1	Shiga toxin inh 50.2, Cycloheximide cs 42.7
COc1ccccc1CC(=O)Nc1ccc(-c2noc(COc3cccc(C)c3C)n2)cc1	Pf growth 96h 15µM (no result: Pf growth 48h)
O=C(c1ccc(OC2CCN(C/C=C/c3ccccc3)CC2)cc1)N1CCCC1	Pf growth 48h 2.94µM, Pf growth 96h 10.4µM
Cc1onc(-c2c(F)cccc2Cl)c1C(=O)NC1CCSC1=O (stereo not given)	none (no result: Pf growth 48h)
O=C1C(Cl)=C(Nc2ccccc2O)C(=O)N1CCc1ccccc1	Cycloheximide cs 30.2
O=c1cc(CO)occ1OCc1ccccc1	none (no result: Pf growth 96h)
Cc1ccc(CNC(=O)Nc2cccs2)cc1	Shiga toxin inh 51, Cycloheximide cs 50
COc1ccccc1NS(=O)(=O)c1cc(NC(=O)c2cnccn2)ccc1N1CCOCC1	Pf growth 48h 11.7µM, Pf growth 96h inconclusive
Cc1c(C(=O)O)sc2nc(/C=C/c3cccc(F)c3)[nH]c(=O)c12	none
CCC(C)(C)c1ccc(OCCCC[n+]2cccc(C)c2)c(C(C)(C)CC)c1	Pf growth 48h 2.3µM, Pf growth 96h inconclusive
FC(F)(F)c1ccc(C2[C@H]3CN(Cc4cccnc4)[C@H](c4ccccc4)C34CC2(c2ccccc2)C4)cc1 (stereo not given in full)	Pf growth 48h 2.94µM, Pf growth 96h 2.33µM
CCOC(=O)c1c(CN2CCOCC2)oc2ccc(OC(C)=O)cc12	none
COCCN1CCN(Cc2cn[nH]c2-c2cc3ccccc3o2)CC1	none
CS(=O)(=O)Nc1ccc(C(=O)Nc2cccc([N+](=O)[O-])c2)cc1	none
COC(=O)c1ccc(NC(=O)NC2CCCCC2)cc1	Shiga toxin inh 110, Cycloheximide cs 41
